Among the data in PubChem BioAssay (NCI) are growth values, retold here.

This is part of a sample that, as a whole, favours compounds with a hit. Of some 83,000 tested, about 20% had one in any assay.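 Negative percent growth values reflect cell death: -40 means 40% of the cells present at the start died, and -100 means all died.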 A number with no mark means an inactive call. Active and inactive are the calls of the source. How the source made its calls: active means growth percent below 10; inactive means the rest.

Some test systems named below: SR leukemia; RPMI-8226 leukemia; OVCAR-8 ovarian; OVCAR-5 ovarian; OVCAR-4 ovarian; SK-OV-3 ovarian; IGROV1 ovarian; HS 578T breast; NCI/ADR-RES ovarian; T-47D breast; BT-549 breast; MDA-MB-435 melanoma; SW-620 colon; MCF7 breast; HCT-116 colon; HCC-2998 colon; KM12 colon.
Common to all, as to assay: NCI-60 one-dose screen, 48 h (100 = growth as untreated, 0 = no growth, -100 = all killed)
Details in all cases: 10 µM unless noted

Consider `Cc1ccc(NC(=O)N[C@@H](Cc2cc(F)cc(F)c2)C(=O)NC2C(=O)N3CCC[C@H]3C(=O)N3CCCC[C@H]3C(=O)N[C@@H](C)C(=O)N3C[C@H](C)C[C@H]3C(=O)O[C@H]2C)c(F)c1` (stereo partly specified), for which the growth is 30.6% with SR leukemia; 11.6% with RPMI-8226 leukemia; 21.6% in the assay on OVCAR-8 ovarian; 36.3% in the assay with OVCAR-5 ovarian; 23.9% in the assay on OVCAR-4 ovarian; 23.9% with SK-OV-3 ovarian. For the same molecule, the growth in the assay with IGROV1 ovarian was 47.5%; in the assay on HS 578T breast it was 28.9%; with NCI/ADR-RES ovarian, 20.1%; in the assay on T-47D breast, 31.5%; in the assay on BT-549 breast, 28.7%; with MDA-MB-435 melanoma it was 21.2%. For the same molecule, the growth in the assay on SW-620 colon was 36.5%; with MCF7 breast, 15.5%; with HCT-116 colon, 9.88% (active); in the assay on HCC-2998 colon it was 23.9%; in the assay on KM12 colon, 38.7%.

Regarding `Nc1nc(-c2cccc([N+](=O)[O-])c2)c(N=Nc2cccc(Cl)c2)s1`, the growth is 31.4% with SR leukemia; 46.6% with RPMI-8226 leukemia; 41.4% in the assay on OVCAR-8 ovarian; 64.3% with OVCAR-5 ovarian; 49.2% in the assay with OVCAR-4 ovarian; 42.7% with SK-OV-3 ovarian. Moreover, the growth with IGROV1 ovarian was 33.8%; in the assay on HS 578T breast, 55%; in the assay on NCI/ADR-RES ovarian it was 38.9%; with T-47D breast it was 13.6%; in the assay with BT-549 breast, 48.7%; in the assay on MDA-MB-435 melanoma, 53.3%. For the same molecule, the growth with SW-620 colon is 52.4%; in the assay with MCF7 breast, 19.1%; in the assay with HCT-116 colon it was 33.2%; in the assay with HCC-2998 colon, 27.2%; in the assay on KM12 colon, 25.7%.

Take `CC1CCc2c(sc3nc(SCC(=O)N/N=C/c4ccc(Cl)cc4)n(-c4ccccc4)c(=O)c23)C1` (stereo unspecified): the growth in the assay on SR leukemia was 96%; with RPMI-8226 leukemia, 101%; with OVCAR-8 ovarian, 96.7%; with OVCAR-5 ovarian it was 99.4%; in the assay with OVCAR-4 ovarian, 99.4%; in the assay with SK-OV-3 ovarian it was 97.9%. The growth with IGROV1 ovarian is 100%; in the assay on HS 578T breast, 82.2%; in the assay on NCI/ADR-RES ovarian, 97.2%; in the assay with T-47D breast, 103%; in the assay on BT-549 breast it was 99.6%; with MDA-MB-435 melanoma it was 101%. Also, the growth in the assay on SW-620 colon is 107%; in the assay on MCF7 breast, 90.5%; with HCT-116 colon it was 89.7%; with KM12 colon, 103%.

For `C(=C(\C1=NCCN1)n1cnc2ccccc21)/c1ccc2ccccc2c1`, the growth with SR leukemia is 42.5%; in the assay on RPMI-8226 leukemia, 67.1%; with OVCAR-8 ovarian it was 88.5%; with OVCAR-5 ovarian, 79.4%; in the assay on OVCAR-4 ovarian, 72.6%; in the assay with SK-OV-3 ovarian, 66%. Besides, the growth in the assay on IGROV1 ovarian was 81.2%; with HS 578T breast it was 57.6%; in the assay on NCI/ADR-RES ovarian it was 76.6%; with T-47D breast, 57.1%; with BT-549 breast, 48.5%; with MDA-MB-435 melanoma it was 25.7%. Besides, the growth in the assay on SW-620 colon is 67.9%; in the assay with MCF7 breast, 30.4%; in the assay on HCT-116 colon it was 67.1%; in the assay with HCC-2998 colon, 71.5%; in the assay with KM12 colon, 69.2%.

As to `C/C=C/C=C1\C[C@H]2CO[C@H](O2)C1=O`, the growth in the assay with SR leukemia is 53.1%; in the assay with RPMI-8226 leukemia it was 95.4%; in the assay on OVCAR-8 ovarian, 99.7%; with OVCAR-5 ovarian, 103%; in the assay with OVCAR-4 ovarian, 101%; in the assay on SK-OV-3 ovarian, 103%. For the same molecule, the growth with IGROV1 ovarian was 97.7%; in the assay with HS 578T breast, 107%; with NCI/ADR-RES ovarian, 98.1%; in the assay on T-47D breast, 98.4%; in the assay on BT-549 breast, 127%; in the assay with MDA-MB-435 melanoma, 101%. Moreover, the growth is 69.1% in the assay on SW-620 colon; 67.1% in the assay on MCF7 breast; 82.3% in the assay on HCT-116 colon; 114% in the assay with HCC-2998 colon; 103% in the assay with KM12 colon.

For `Clc1ccc(-c2csc(Nc3cccc(Nc4csc(-c5ccc(Cl)cc5)n4)c3)n2)cc1`, the growth in the assay on SR leukemia is 96.8%; in the assay on RPMI-8226 leukemia, 86.3%; with OVCAR-8 ovarian, 87.3%; in the assay on OVCAR-5 ovarian, 77.5%; in the assay on OVCAR-4 ovarian it was 76.5%; with SK-OV-3 ovarian it was 79.3%. Besides, the growth in the assay on IGROV1 ovarian was 50.6%; with HS 578T breast, 73.4%; in the assay with NCI/ADR-RES ovarian it was 79.5%; with T-47D breast, 26.8%; with BT-549 breast, 112%; with MDA-MB-435 melanoma it was 88.6%. The growth was 86.6% in the assay with SW-620 colon; 60.7% in the assay with MCF7 breast; 67.2% in the assay with HCT-116 colon; 89.3% in the assay on HCC-2998 colon; 67.6% in the assay on KM12 colon.

With `COc1ccc(NC(=O)[C@H](C)N)cc1C(=O)Nc1cccc(-c2cc(=O)c3c(OC)c(OC)c(OC)cc3o2)c1`, the growth with SR leukemia was 36.5%; with RPMI-8226 leukemia, 44.1%; in the assay on OVCAR-8 ovarian, 50.1%; in the assay on OVCAR-5 ovarian, 102%; in the assay on OVCAR-4 ovarian it was 62.4%; with SK-OV-3 ovarian, 115%. In addition, the growth in the assay with IGROV1 ovarian was 56.7%; in the assay with HS 578T breast, 27.8%; with NCI/ADR-RES ovarian, 63.8%; in the assay with T-47D breast, 41%; in the assay with BT-549 breast it was 78.4%; in the assay on MDA-MB-435 melanoma, 82.1%. The growth in the assay with SW-620 colon was 94%; in the assay with MCF7 breast, 57.8%; in the assay with HCT-116 colon it was 75%; with HCC-2998 colon, 65.2%; in the assay on KM12 colon, 68.1%.

`CC(=O)Nc1ccc(C)c(Nc2cc(-c3ccc(-n4cccn4)cc3)[nH]n2)c1`: the growth with SR leukemia is 19.2%; in the assay with RPMI-8226 leukemia, 50.3%; in the assay on OVCAR-8 ovarian, 80%; with OVCAR-5 ovarian it was 93.3%; with OVCAR-4 ovarian, 82.1%; in the assay with SK-OV-3 ovarian, 59.3%. In addition, the growth with IGROV1 ovarian was 47.6%; in the assay on HS 578T breast it was 42.3%; with NCI/ADR-RES ovarian, 87.7%; in the assay with T-47D breast, 53%; with BT-549 breast, 30.4%; with MDA-MB-435 melanoma, -26.4% (active). Also, the growth was 31.5% in the assay on SW-620 colon; 23.4% in the assay on MCF7 breast; 19.3% in the assay on HCT-116 colon; 83.2% with HCC-2998 colon; 30.8% in the assay with KM12 colon.

Consider `COc1ccc2c(ccn2C(=O)N2c3ccccc3Sc3ccccc32)c1`, for which the growth is 22% with SR leukemia; 16.8% in the assay with RPMI-8226 leukemia; 31.9% with OVCAR-8 ovarian; 60.6% in the assay with OVCAR-5 ovarian; 66.5% in the assay on OVCAR-4 ovarian; 42.5% in the assay with SK-OV-3 ovarian. The growth with IGROV1 ovarian was 39.2%; with HS 578T breast, 19.8%; in the assay with NCI/ADR-RES ovarian, 11.6%; in the assay with T-47D breast it was 23%; in the assay with BT-549 breast, 34.3%; with MDA-MB-435 melanoma, -18.9% (active). Moreover, the growth in the assay with SW-620 colon was 16.8%; in the assay on MCF7 breast, 29.6%; with HCT-116 colon it was 31.6%; with KM12 colon, 24.2%.
